From PubChem BioAssay AID2669 (National Center for Advancing Translational Sciences (NCATS), 2010)
Records with an inconclusive call do not appear. Unmarked numbers belong to inactive results. Active and inactive are the calls of the source. Calls follow the shape of the dose curve; as a rule, active = well fitted inhibition curve with a large enough effect; inconclusive = small, poorly fitted or top-dose-only effect, or effect the other way; inactive = flat fitted curve, though single readings scatter.

experiment: qHTS Assay Multiplex Screening to Identify Dual Action Probes in a Cell Model of Huntington: Cytoprotection (Protease relase); details: PC12 HttQ103 cells, Cytotox-Glo protease release, 40 h; series mostly up to 46.1 µM; activity change, negative = inhibition: at the top concentration
Description: NIH Chemical Genomics Center [NCGC]
NIH Molecular Libraries Probe Production centers Network [MLPCN]
Assay Submitter (PI): Wei Zheng
Huntington's disease is a neurodegenerative disorder caused by a trinucleotide repeat expansion in Exon 1 of the Huntingtin gene. The CAG trinucleotide encodes glutamine and polyglutamine expansions cause cell death in selective areas of the brain. Huntington polyglutamine repeats have the tendency to form aggregates which are observable in later stages of the disease. The exact nature of the aggregates, whether toxic, protective, or insignificant, is unclear.
A stable PC12 cell line containing a gene fusion of Exon 1 of the Huntingtin gene linked to GFP under the control of the inducible ecdysone promoter were used as the cell-based model of Huntington Disease for high throughput screening. Exon 1 of the Huntingtin gene contained an expansion of 103 polyglutamines (Q103) which, when expressed, caused cell death and distinct, bright GFP aggregates. The amount of cell death and the size and intensity of GFP aggregates increased over time and induction level. In the primary screen, cell death were quantified with a measurement of ATP content in the cells. A maximal 40-50% of cell death was observed when the Huntington gene was induced in this cell line.
We optimized this assay in a homogeneous 1536 well format. A quantitative high throughput screen (qHTS) was conducted on the PC12 cells which were induced to express the toxic fusion construct. Small molecules which prevented cell death were considered hits, and were further studied. The present assay is an alternate assay for cytoprotection using Promega's Cytotox-Glo reagent.
PC12 cells stably containing a construct with an ecdysone inducible promoter expressing GFP fused to the exon 1 of HTTQ103 (Huntington protein which containing a 103 ployglutamine expansion) were used.
NCGC Assay Protocol Summary:
Sequence, Parameter, Description
1, Reagent, 5 uL 1500 cells/well 1536 TC treated White clear bottom plate
2, Compound, 23 nL Tebufenozide inducer (100 nM final) to all columns
3, Compound, 23 nL 40 uM to 0.5 nM Libraries
5, Reagent, 2 ul Promega's Cytotox-Glo assay reagent
6, Detector, 4 sec integration with a Viewlux Luminescent
Media consisted of phenol red free DMEM + 5% equine serum (Hyclone # SH30072.03 ), 5% supplemented Bovine Calf Serum (Hyclone # SH30074.03 ), 1x pen/strep, no G418

SMILES | activity change, negative = inhibition [%] | Potency
Oc1cc(Cl)ccc1Oc1ccc(Cl)cc1Cl | -6.35 | –
NC(=O)c1sc2nc3c(c(-c4cccs4)c2c1N)CCCC3 | -20.3 | –
O=C1C=C2C=C[C@H]3C[C@@]2(O1)[C@H]1CCCCN31 | – | 794 nM (active)
C[C@@]1(CO)[C@H](O)CC[C@@]2(C)[C@H]1CC[C@H]1C[C@@H]3C[C@@]12CC[C@]3(O)CO | 8.07 | –
CC[C@]1(C2=NCCN2)Cc2ccccc2O1 | 6.43 | –
CCC(C)C(=O)OC1C(O)C2C(CN3CC(C)CCC3[C@]2(C)O)C2C[C@]34O[C@@]5(O)C(OC(=O)C(C)(O)CC)CCC3(C)C5C(OC(C)=O)C(OC(C)=O)C4[C@@]21O (some centres not stated) | 13.4 | –
C[C@H]1CC[C@@]2(NC1)O[C@@H]1C[C@H]3[C@@H]4CC=C5C[C@@H](O)CC[C@]5(C)[C@@H]4CC[C@]3(C)[C@@H]1[C@@H]2C | 15 | –
